Reference: PubChem BioAssay (Tox21)
The source made the active and inactive calls. A call without a number means that no potency is given here. Calls come from the whole dose curve; as a rule, active = well fitted activation curve with a large enough effect in the repeat runs; inconclusive = weak or mixed curves; inactive = flat fitted curve, though single readings scatter.

assay: A CellTox Green Cytotoxicity Assay to monitor cytotoxicity in HepG2 cells - 0 hour (AID 1224882); settings: CellTox Green fluorescence; series mostly up to 76.8 µM; note: nearly all actives have a fitted effect of over 35% in size
Excerpt: National Center for Advancing Translational Sciences [NCATS]
NIH Chemical Genomics Center [NCGC]
U.S. Environmental Protection Agency [EPA]
National Institutes of Environmental Health Sciences [NIEHS]
National Toxicology Program [NTP]
Cell-based models are critical for drug discovery. Determining the natural cytotoxic effects resulting from test compounds is an essential research activity. A CellTox Green Cytotoxicity Assay to monitor cytotoxicity in real time of continues cell culture during 40 hours of the compound treatment was used to screen Tox21 10K library compounds in HepG2 cells. CellTox Green Cytotoxicity Assay is a nonlytic, homogeneous, biofluorescent method to measure cytotoxicity in cell culture after experimental manipulation. The assay system uses a proprietary asymmetric cyanine dye that is excluded from viable cells but preferentially stains the dead cell's DNA. […] Viable cells produce no appreciable increases in fluorescence. Therefore, the fluorescence signal produced by the binding interaction with dead cell DNA is proportional to cytotoxicity.
The mixture of HepG2 cell suspension and reagents were dispensed at 600cells/6 ul/well in 1536-well tissue culture treated black solid bottom plates using a Multidrop dispenser. After the assay plates were incubated at a 37 C/5% CO2 incubator for 5 hours, 23 nL of compounds dissolved in DMSO, positive and negative controls was transferred to the assay plate by a pintool work station. The plates were incubated at 37 C for 40 hours. The fluorescence intensity were measured at 0h, 8h, 16h, 24h, 32h and 40h time points using ViewLux plate reader during compound treatment.
Potency is the fitted concentration of half-maximal effect.

| SMILES | Potency | cytotoxicity |
| --- | --- | --- |
| CC(C)(C)C1(CCc2ccc(Cl)cc2)CO1 (stereo not given) | inactive |  |
| CC1CCCC(=O)C1=O (stereo not given) | inactive |  |
| Cc1c[nH]c2ccccc12 | inactive |  |
| Cc1c(C2(c3cc(Br)c(O)c(Br)c3C)OS(=O)(=O)c3ccccc32)cc(Br)c(O)c1Br | inactive |  |
| CC[C@H]1OC(=O)[C@H](C)[C@@H](O[C@H]2C[C@@](C)(OC)[C@@H](O)[C@H](C)O2)[C@H](C)[C@@H](O[C@@H]2O[C@H](C)C[C@H](N(C)C)[C@H]2O)[C@](C)(O)C[C@@H](C)CN(C)[C@H](C)[C@@H](O)[C@]1(C)O | inactive |  |
| COc1cc(NS(=O)(=O)c2ccc(N)cc2)nc(C)n1 | inactive |  |
| CS(=O)(=O)c1ccc([C@@H](C[C@H]2CCC(=O)C2)C(=O)Nc2cnccn2)cc1Cl | inactive |  |
| CN(C)CC/C=C1\c2ccccc2Sc2ccc(Cl)cc21 | inactive |  |
| O=C(O)c1ccc(O)cc1O | inactive |  |
| CC(=O)C(C)=O | inactive |  |
| C=C(C)c1ccccc1 | inactive |  |
| O=NN(CCCl)C(=O)NCCCl | 5.35 µM (active) |  |
| Nc1cccc2c(N)cccc12 | inactive |  |
| CC(C)(C)S | inactive |  |
| CC(CN(CCN(CC(C)OCCO)CC(C)OCCO)CC(C)OCCO)OCCO (stereo not given) | inactive |  |
| CCCCC(CC)COS(=O)(=O)O (stereo not given) | inactive |  |
| COC1CCC=CO1 (stereo not given) | inactive |  |
| O=C(c1ccccc1)C1CCC1 | 38.9 µM (active) |  |
| CC(=O)NNC(C)=O | inactive |  |
| CCN(CC)c1cccc(O)c1 | inactive |  |

| SMILES | Potency | cytotoxicity |
| --- | --- | --- |
| CCCCCCCCCCCCCOC(=O)CCSCCC(=O)OCCCCCCCCCCCCC |  | 4.63% [at 15.8 µM] (inactive) |
| CSCC[C@H](NC(=O)[C@H](Cc1c[nH]c2ccccc12)NC(=O)CCNC(=O)OC(C)(C)C)C(=O)N[C@@H](CC(=O)O)C(=O)N[C@@H](Cc1ccccc1)C(N)=O | inactive |  |
| CCCCC[C@H](O)/C=C/[C@H]1[C@H](O)CC(=O)[C@@H]1C/C=C\CCCC(=O)O | inactive |  |
| CCO[Si](C)(CCCOCC1CO1)OCC (stereo not given) | inactive |  |
| COc1ccc(-c2cc(=S)ss2)cc1 | inactive |  |
| CC1=C2[C@@H]([C@H](C)CC[C@H]2/C=C(\C)C(=O)O)[C@H](O)C1 | inactive |  |
| CC(C)C(=O)OCCOc1ccccc1 | inactive |  |
| COc1ccc(-c2cc(C(F)F)nn2-c2ccc(S(N)(=O)=O)cc2)cc1F | inactive |  |
| CCCOC(=O)c1c(Cl)c(Cl)c(Cl)c(Cl)c1C(=O)OCCC | inactive |  |
| COc1ccc(/C=C/C(=O)c2ccc(OC)cc2OC)cc1 | inactive |  |
| Nc1ccc(NC(=O)c2ccc(N)cc2)cc1 | inactive |  |
| Cc1ccccc1S(N)(=O)=O | inactive |  |
| CC(=O)OC(C)C[N+](C)(C)C (stereo not given) | inactive |  |
| O=C1c2ccccc2C(=O)c2c(O)ccc(O)c21 | inactive |  |
| CC(=O)OCCC(C)CC(C)(C)C (stereo not given) | inactive |  |
| CC[C@H]1OC(=O)[C@H](C)[C@@H](O[C@H]2C[C@@](C)(OC)[C@@H](O)[C@H](C)O2)[C@H](C)[C@@H](O[C@@H]2O[C@H](C)C[C@H](N(C)C)[C@H]2O)[C@](C)(O)C[C@@H](C)C(=O)[C@H](C)[C@@H](O)[C@]1(C)O | inactive |  |
| CCCCCCCCCCCCCCN(C)C |  | -1.15% [at 15.8 µM] (inactive) |
| Cc1ccc(Cl)cc1N | inactive |  |
| CC1CCCO1 (stereo not given) | inactive |  |
| CCCCCCCCCCCCCCCC(=O)OCC | inactive |  |
